# Measurements: ChEMBL document CHEMBL1961873, “Compounds: GSK PKIS; Assays: Nanosyn kinase panel” (2012)
# Values joined by “and” are separate entries in the source; they are usually repeats but may differ in a detail not shown here. Equal values may be shown once.
# Key:
# [1] = molecular target: T1, Serine/threonine-protein kinase Nek9 (Homo sapiens) (UniProt Q8TD19); conditions: at 1 µM;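 note: each value is a mean percent inhibition of NEK9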
# T1 sequence (whole entry): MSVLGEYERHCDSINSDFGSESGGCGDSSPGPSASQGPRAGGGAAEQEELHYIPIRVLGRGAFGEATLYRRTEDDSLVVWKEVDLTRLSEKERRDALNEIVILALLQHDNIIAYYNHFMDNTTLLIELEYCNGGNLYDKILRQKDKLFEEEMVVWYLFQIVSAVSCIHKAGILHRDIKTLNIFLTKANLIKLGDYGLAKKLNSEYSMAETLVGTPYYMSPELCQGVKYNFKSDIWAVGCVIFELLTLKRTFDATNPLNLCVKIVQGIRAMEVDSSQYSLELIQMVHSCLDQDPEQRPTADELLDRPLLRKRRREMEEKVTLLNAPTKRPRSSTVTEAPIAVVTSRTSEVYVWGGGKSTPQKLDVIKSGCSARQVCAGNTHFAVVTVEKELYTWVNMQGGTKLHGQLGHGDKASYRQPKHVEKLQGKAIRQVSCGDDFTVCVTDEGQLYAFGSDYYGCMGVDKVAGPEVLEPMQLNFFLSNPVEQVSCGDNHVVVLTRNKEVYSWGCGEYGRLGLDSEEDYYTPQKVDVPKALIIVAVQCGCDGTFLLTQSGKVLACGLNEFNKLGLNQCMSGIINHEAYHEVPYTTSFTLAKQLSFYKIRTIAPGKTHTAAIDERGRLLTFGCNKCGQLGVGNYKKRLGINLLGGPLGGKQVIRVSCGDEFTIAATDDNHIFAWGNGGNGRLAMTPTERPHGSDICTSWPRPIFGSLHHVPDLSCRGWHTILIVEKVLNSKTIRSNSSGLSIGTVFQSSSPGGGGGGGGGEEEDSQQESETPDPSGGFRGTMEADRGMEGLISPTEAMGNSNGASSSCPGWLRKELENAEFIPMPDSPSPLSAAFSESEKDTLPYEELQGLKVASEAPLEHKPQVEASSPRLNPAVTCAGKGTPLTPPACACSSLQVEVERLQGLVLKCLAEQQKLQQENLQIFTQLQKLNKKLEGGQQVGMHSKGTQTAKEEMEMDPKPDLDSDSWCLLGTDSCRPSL
# [2] = molecular target: Serine/threonine-protein kinase PLK1 (Homo sapiens) (UniProt P53350); conditions: at 0.1 µM
# Chain of Serine/threonine-protein kinase PLK1 (Homo sapiens) (P53350 whole entry): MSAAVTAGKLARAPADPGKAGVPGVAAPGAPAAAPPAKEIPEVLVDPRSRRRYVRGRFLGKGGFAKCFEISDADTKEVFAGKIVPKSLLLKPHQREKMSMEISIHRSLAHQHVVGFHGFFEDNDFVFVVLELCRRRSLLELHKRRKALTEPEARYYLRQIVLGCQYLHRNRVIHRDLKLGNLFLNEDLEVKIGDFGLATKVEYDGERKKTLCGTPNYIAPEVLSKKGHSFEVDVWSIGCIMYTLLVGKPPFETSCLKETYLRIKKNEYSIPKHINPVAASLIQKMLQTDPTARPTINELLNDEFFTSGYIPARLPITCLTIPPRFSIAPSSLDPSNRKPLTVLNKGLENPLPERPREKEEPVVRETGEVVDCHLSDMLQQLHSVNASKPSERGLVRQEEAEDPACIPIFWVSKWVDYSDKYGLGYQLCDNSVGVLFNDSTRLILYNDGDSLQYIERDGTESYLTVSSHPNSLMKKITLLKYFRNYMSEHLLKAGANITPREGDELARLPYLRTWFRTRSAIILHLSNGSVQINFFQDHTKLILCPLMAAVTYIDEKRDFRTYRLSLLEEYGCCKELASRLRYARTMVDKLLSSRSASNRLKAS
# [3] = molecular target: Serine/threonine-protein kinase PLK1 (Homo sapiens) (UniProt P53350); conditions: at 1 µM
# [4] = molecular target: T2, Dual specificity protein kinase TTK (Homo sapiens) (UniProt P33981); conditions: at 0.1 µM
# T2 sequence (whole entry): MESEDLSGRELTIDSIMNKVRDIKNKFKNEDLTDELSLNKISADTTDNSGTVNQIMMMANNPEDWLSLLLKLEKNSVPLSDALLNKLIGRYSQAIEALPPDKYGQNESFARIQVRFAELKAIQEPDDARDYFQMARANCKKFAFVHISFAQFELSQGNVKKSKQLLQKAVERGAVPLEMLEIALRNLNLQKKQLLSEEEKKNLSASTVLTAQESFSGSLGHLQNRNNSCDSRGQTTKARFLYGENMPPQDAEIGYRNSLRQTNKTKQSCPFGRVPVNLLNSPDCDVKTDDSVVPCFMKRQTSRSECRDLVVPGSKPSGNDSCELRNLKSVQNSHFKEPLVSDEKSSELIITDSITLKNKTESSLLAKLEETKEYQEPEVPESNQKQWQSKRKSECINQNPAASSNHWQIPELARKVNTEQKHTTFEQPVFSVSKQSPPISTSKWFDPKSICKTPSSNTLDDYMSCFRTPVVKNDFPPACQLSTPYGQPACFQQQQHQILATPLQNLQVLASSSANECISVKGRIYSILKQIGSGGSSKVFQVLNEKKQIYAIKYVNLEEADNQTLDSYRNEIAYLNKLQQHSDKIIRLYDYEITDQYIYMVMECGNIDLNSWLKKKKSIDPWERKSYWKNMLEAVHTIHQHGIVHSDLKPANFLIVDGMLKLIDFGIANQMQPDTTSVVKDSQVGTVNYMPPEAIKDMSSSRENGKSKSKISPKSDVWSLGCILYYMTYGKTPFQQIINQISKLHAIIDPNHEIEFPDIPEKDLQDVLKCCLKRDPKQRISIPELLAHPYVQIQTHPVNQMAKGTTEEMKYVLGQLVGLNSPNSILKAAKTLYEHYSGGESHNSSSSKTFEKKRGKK
# [5] = system: T3, Receptor-type tyrosine-protein kinase FLT3 (Homo sapiens), P36888 [D835Y]; conditions: at 1 µM
# T3 sequence (whole entry): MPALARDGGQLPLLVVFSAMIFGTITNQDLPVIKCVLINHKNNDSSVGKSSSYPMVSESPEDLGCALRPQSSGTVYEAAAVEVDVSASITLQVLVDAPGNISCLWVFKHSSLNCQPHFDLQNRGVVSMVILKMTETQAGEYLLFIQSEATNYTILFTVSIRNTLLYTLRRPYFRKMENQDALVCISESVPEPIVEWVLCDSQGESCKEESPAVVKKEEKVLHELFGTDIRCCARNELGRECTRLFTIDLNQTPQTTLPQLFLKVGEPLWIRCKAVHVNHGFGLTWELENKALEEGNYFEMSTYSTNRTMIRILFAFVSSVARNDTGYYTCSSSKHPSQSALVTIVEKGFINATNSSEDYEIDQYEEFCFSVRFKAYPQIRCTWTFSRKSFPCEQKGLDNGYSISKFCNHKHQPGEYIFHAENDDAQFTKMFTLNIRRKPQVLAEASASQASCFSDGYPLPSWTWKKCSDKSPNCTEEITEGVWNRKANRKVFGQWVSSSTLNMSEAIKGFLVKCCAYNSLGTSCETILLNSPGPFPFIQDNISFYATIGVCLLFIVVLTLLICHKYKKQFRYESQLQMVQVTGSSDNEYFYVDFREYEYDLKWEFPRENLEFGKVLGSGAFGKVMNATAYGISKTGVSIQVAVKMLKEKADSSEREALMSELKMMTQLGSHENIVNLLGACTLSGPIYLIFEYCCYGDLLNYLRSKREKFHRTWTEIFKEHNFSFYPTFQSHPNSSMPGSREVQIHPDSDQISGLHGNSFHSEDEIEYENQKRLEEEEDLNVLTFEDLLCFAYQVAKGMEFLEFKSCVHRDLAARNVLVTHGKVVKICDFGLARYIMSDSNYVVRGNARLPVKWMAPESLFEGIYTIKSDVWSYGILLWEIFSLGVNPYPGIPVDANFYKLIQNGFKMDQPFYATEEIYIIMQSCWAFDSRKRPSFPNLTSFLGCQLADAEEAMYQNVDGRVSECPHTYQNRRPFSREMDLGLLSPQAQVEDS
# [6] = molecular target: Vascular endothelial growth factor receptor 3 (Homo sapiens) (UniProt P35916); conditions: at 0.1 µM
# Chain of Vascular endothelial growth factor receptor 3 (Homo sapiens) (P35916 whole entry): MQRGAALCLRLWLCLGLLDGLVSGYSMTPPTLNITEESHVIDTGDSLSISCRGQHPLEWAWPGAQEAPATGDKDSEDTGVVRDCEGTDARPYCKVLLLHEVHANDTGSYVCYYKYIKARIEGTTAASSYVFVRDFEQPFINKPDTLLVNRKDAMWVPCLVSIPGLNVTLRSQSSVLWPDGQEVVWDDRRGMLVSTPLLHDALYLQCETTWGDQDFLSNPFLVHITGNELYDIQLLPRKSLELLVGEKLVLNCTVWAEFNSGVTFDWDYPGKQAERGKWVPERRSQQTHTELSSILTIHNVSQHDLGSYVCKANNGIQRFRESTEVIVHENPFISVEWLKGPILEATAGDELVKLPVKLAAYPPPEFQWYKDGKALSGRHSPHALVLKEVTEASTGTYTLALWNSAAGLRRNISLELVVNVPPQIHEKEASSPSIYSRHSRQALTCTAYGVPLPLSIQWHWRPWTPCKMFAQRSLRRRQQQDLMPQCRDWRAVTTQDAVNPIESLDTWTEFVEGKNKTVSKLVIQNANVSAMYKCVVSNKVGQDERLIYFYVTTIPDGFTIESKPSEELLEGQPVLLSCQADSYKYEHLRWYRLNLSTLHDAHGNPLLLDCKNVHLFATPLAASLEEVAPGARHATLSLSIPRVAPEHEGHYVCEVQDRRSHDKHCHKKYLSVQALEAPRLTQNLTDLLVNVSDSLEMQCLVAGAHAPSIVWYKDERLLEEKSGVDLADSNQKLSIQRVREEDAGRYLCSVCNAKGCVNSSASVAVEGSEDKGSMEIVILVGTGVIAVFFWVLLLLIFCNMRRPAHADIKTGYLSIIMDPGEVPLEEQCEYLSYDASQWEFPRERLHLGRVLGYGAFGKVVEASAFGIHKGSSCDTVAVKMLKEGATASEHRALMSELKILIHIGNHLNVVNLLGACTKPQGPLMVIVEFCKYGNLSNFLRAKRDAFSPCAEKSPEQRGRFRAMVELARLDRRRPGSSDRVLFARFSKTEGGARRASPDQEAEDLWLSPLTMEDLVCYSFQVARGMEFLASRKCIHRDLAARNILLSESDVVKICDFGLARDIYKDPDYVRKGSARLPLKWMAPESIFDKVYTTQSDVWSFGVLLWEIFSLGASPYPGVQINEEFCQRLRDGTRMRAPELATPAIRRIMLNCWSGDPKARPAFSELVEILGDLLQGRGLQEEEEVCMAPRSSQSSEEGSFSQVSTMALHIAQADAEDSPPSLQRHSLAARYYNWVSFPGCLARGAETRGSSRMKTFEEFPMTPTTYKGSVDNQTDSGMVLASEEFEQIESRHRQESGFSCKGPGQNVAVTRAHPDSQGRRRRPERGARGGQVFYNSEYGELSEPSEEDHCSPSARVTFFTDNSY
# [7] = molecular target: Vascular endothelial growth factor receptor 3 (Homo sapiens) (UniProt P35916); conditions: at 1 µM
# [8] = molecular target: Macrophage colony-stimulating factor 1 receptor (Homo sapiens) (UniProt P07333); conditions: at 0.1 µM
# Chain of Macrophage colony-stimulating factor 1 receptor (Homo sapiens) (P07333 whole entry): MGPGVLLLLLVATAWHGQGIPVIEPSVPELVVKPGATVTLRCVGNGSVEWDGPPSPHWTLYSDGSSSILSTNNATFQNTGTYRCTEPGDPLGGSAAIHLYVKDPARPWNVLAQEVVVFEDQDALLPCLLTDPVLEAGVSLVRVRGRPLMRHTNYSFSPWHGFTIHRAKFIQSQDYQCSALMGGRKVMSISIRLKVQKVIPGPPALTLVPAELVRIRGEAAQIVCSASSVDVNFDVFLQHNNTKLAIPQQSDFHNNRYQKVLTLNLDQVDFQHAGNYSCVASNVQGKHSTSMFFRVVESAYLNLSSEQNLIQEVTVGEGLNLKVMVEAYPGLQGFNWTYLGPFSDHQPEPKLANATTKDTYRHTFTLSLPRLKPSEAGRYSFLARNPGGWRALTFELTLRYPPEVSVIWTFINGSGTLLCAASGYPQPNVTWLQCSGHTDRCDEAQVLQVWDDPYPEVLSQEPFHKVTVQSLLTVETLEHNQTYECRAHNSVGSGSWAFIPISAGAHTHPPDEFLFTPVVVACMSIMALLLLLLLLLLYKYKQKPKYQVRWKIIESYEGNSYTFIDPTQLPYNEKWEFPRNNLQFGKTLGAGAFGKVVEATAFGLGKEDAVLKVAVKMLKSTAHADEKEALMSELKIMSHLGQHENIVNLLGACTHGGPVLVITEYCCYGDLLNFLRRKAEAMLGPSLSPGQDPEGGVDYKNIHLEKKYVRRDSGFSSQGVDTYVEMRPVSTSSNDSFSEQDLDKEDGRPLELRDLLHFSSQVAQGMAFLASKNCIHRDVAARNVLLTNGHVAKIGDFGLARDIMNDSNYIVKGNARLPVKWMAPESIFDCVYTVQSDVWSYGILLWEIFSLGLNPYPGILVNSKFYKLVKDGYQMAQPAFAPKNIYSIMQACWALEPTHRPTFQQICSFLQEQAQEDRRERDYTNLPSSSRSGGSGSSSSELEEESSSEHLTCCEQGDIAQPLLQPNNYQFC
# [9] = molecular target: Macrophage colony-stimulating factor 1 receptor (Homo sapiens) (UniProt P07333); conditions: at 1 µM
# [10] = molecular target: Tyrosine-protein kinase Fyn (Homo sapiens) (UniProt P06241); conditions: at 0.1 µM
# Chain of Tyrosine-protein kinase Fyn (Homo sapiens) (P06241 2-537 limits assumed): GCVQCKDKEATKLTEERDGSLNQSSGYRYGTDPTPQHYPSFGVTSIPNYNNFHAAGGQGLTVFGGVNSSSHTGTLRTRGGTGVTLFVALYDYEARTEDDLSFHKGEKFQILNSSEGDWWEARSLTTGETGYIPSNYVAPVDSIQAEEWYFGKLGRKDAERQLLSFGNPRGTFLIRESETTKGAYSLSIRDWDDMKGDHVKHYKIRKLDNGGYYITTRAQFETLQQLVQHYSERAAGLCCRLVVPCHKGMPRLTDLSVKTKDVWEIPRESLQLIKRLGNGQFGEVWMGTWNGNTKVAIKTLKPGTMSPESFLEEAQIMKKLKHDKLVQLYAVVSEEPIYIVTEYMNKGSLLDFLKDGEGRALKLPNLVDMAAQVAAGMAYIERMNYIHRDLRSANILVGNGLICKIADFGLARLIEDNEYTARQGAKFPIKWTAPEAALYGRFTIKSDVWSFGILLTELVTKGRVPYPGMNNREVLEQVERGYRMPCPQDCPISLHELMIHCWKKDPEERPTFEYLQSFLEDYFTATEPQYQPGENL
Structure (SMILES),inhibition [1],inhibition [2],inhibition [3],inhibition [4],inhibition [5],inhibition [6],inhibition [7],inhibition [8],inhibition [9],inhibition [10]
CC1=C(C(=O)Nc2ccc3[nH]nc(C)c3c2)C(c2ccc(C(F)(F)F)cc2)CC(=O)N1 (stereo not given),-5.55%,3.32%,0.85%,4.14%,5.4%,5.85%,2.72%,1.56%,2.04%,2.88%
Nc1ncnc2occ(-c3ccc(NC(=O)Nc4cc(C(F)(F)F)ccc4F)cc3)c12,4.68% and 3.35%,2.14% and -0.72%,1.27% and 0.12%,1.69% and 5.46%,35.4% and 26.1%,44.8% and 23.6%,97.2% and 75.5%,91.2% and 83.5%,96.1% and 81.2%,2.34% and 3.05%
Fc1ccc(Nc2nccc(-c3c(-c4ccc(C(F)(F)F)cc4)nn4ncccc34)n2)cc1F,1.67%,2.18%,2.92%,7.64%,-2.39%,0.19%,-1.91%,2.64%,6.66%,0.1%
CNC(=O)c1cncc(/C=C/c2ccccc2C)c1,3.57%,4.47%,3.11%,8.61%,2.62%,6.74%,3.1%,-0.27%,4.09%,-0.42%
c1cnn2ncc(-c3ccnc(NCCCN4CCOCC4)n3)c2c1,9.51%,4.18%,3.55%,9.47%,1.99%,0.01%,0.07%,-0.33%,5.17%,2.47%
COc1cccc(-n2ncc3c(N/N=C/c4ccc(C(=O)NCCN(C)C)cc4)ncnc32)c1,1.36%,1.5%,2.1%,3.48%,76%,12.1%,53.5%,6.78%,37.8%,48.6%
NC(=O)c1ccc2c(-c3ccnc(NCCCO)n3)c(-c3ccc(F)cc3)nn2c1,5.15%,3.87%,4.03%,14%,-0.97%,2.83%,1.06%,5.2%,8.64%,2.14%
CN1CCC(n2cnc(-c3ccc(F)cc3)c2-c2ccnc(NCCO)n2)CC1,8.58%,1.49%,2.42%,-0.23%,4.59%,4.64%,0.88%,3.25%,3.2%,2.96%
